# Active and inactive are the calls of the source.
# Legend:
# [1] = E. coli DRC41 culture turbidity changes, primary screen, E. coli filamentation inducer project, strain DRC41, OD650, 48 h (AID 1152);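 further: E. coli MC1000 strain DRC41 lacking acrAB efflux pump and sulA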; settings: E. coli DRC41 (acrAB sulA), higher = more signal, called active from +8 up or from −8 down
# [2] = small-molecule binders of probe aLefty1, primary screen, biochemical, small-molecule microarray, 635/667 nm fluorescence (AID 1153); settings: higher = more signal;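 further: score merges spot fluorescence with signal-to-noise ratio from the scanned slide images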
# [3] = PSAC antagonists in infected red cells, primary screen, cell-based, P. falciparum Indochina, OD700, 1 h (AID 1154); settings: P. falciparum Indochina infected RBC osmotic lysis, higher = more signal, called active from +8 up or from −8 down
# [4] = PSAC antagonists in infected red cells, primary screen, cell-based, P. falciparum Indochina, OD700, 2 h (AID 1155);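 further: lysis reports solute entry through the parasite surface anion channel PSAC; channel blockers reduce lysis of infected cells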; settings: P. falciparum Indochina infected erythrocytes, osmotic lysis OD700; higher = more signal, called active from +8 up or from −8 down
# [5] = osmotic lysis modulators in infected erythrocytes, primary screen, PSAC antagonist project, cell-based, P. falciparum Indochina, OD700, 3 h (AID 1156); settings: higher = more signal, called active from +8 up or from −8 down
# [6] = PSAC antagonists in infected red cells, primary screen, cell-based, P. falciparum Indochina, OD700, 18 h (AID 1157); settings: P. falciparum Indochina infected erythrocytes, osmotic lysis OD700, 18 h; higher = more signal, called active from +8 up or from −8 down
# [7] = modulators of S6 phosphorylation in cells, primary screen, cell-based, A549, cytoblot, luminescence, serum-stimulated (AID 1158); settings: A549 phospho-S6 cytoblot, 5 h, higher = more signal;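 further: serum-stimulated A549 lung adenocarcinoma cells; signal is phosphorylated S6 detected by cytoblot immunostaining with HRP secondary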
# [8] = biological target: NADPH oxidase 2 (Homo sapiens) (UniProt P04839); assay: NOX2-dependent H2O2 signal modulators, primary screen, NOX inhibitor project, cell-based, HEK293-NOX2, PMA-stimulated, Amplex Red fluorescence (AID 1159); settings: 45 min, higher = more signal, called active from +8 up or from −8 down; further: test concentration not given here
# NADPH oxidase 2 (Homo sapiens), sequence (P04839 whole entry, looked up): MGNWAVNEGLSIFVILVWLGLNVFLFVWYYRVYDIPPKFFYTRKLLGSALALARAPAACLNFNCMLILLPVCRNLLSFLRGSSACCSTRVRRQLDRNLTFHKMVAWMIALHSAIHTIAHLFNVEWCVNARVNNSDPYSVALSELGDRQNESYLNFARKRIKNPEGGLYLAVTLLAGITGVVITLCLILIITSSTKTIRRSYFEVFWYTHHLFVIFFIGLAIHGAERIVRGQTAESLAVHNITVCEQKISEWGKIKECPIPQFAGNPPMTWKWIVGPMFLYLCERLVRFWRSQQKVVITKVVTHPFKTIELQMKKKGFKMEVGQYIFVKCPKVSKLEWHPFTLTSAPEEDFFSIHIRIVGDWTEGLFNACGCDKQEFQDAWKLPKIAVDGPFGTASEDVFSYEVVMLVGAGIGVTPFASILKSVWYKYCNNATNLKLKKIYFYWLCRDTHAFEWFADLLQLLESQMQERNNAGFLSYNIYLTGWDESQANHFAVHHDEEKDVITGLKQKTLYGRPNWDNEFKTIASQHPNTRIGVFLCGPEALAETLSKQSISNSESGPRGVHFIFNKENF
# [9] = biological target: NADPH oxidase 4 (Homo sapiens) (UniProt Q9NPH5); assay: NOX4-dependent H2O2 signal modulators, primary screen, NOX inhibitor project, cell-based, HEK293-NOX4, tetracycline-induced, Amplex Red fluorescence (AID 1160); settings: 45 min, higher = more signal, called active from +8 up or from −8 down
# NADPH oxidase 4 (Homo sapiens), sequence (Q9NPH5 whole entry, looked up): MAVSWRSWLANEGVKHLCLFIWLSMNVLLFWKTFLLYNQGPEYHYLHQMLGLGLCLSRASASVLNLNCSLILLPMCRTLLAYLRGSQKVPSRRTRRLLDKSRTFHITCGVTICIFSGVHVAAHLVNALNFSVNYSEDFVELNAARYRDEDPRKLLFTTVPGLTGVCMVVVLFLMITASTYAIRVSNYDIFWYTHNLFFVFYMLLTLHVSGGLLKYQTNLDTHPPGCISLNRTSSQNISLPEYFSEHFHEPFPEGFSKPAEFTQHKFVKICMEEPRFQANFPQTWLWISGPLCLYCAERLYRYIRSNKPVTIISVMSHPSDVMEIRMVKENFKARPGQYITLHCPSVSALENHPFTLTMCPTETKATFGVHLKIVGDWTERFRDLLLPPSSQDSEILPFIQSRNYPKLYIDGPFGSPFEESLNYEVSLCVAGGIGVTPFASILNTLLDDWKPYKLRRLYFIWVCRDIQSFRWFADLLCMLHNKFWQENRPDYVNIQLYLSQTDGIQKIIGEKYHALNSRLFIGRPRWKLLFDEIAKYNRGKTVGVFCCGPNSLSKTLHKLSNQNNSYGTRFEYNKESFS
# [10] = biological target: NADPH oxidase 5 (Homo sapiens) (UniProt Q96PH1); assay: NOX5-dependent H2O2 signal modulators, primary screen, NOX inhibitor project, cell-based, HEK293-NOX5, Amplex Red fluorescence (AID 1161); settings: HEK293-NOX5, ionomycin, 45 min, higher = more signal
# NADPH oxidase 5 (Homo sapiens), sequence (Q96PH1 whole entry, looked up): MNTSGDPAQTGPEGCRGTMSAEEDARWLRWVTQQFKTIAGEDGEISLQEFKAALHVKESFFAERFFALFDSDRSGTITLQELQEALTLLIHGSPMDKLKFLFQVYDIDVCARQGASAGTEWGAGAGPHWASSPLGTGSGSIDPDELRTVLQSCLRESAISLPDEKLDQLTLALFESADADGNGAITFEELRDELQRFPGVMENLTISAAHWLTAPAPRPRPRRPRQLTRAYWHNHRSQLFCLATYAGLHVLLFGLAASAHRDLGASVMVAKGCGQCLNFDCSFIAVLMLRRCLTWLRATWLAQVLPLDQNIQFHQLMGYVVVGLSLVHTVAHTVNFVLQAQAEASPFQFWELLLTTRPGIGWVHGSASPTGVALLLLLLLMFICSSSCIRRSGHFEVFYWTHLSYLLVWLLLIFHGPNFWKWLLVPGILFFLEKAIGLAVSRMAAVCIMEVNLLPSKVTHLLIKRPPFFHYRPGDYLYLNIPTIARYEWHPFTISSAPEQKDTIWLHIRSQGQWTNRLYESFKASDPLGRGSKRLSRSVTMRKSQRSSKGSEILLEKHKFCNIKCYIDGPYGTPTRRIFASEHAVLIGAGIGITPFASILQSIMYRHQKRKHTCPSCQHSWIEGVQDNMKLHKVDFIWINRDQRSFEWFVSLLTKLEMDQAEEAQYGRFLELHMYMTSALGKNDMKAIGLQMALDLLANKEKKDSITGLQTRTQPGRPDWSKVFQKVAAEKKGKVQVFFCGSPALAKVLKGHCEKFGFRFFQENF
# [11] = A549 cell viability effects, profiling panel, calcein-AM fluorescence, 48 h, basal (AID 1162); settings: higher = more signal; further: test concentration not given here
# [12] = adipocyte viability effects, profiling panel, cell-based, 3T3-L1 adipocytes, calcein-AM fluorescence, 48 h, basal (AID 1163); settings: 3T3-L1 adipocytes viability, higher = more signal; further: test concentration not given here
# [13] = HepG2 cell viability effects, profiling panel, calcein-AM fluorescence, 48 h, basal (AID 1164); settings: higher = more signal; further: test concentration not given here
# [14] = MM1S cell viability effects, profiling panel, calcein-AM fluorescence, 48 h, basal (AID 1165); settings: higher = more signal;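 further: viability of MM1S multiple myeloma cells under basal unstimulated conditions; test concentration not given here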
# [15] = basal RPMI8226 viability, no added stimulus, profiling panel, cell-based, calcein-AM fluorescence, 48 h, PK04 Diversity Set (AID 1166); settings: RPMI8226 myeloma viability, higher = more signal;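 further: cells grown under basal conditions without added stimulus; test concentration not given here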
# [16] = basal HepG2 mitochondrial membrane potential changes, profiling panel, cell-based, JC-1 fluorescence, 24 h, 100 nL compound (AID 1167); settings: higher = more signal; further: test concentration not given here
# [17] = basal 3T3-L1 adipocyte mitochondrial potential changes, profiling panel, cell-based, JC-1 fluorescence, 3T3-L1 adipocytes, 24 h, 100 nL compound (AID 1168); settings: JC-1 mitochondrial fluorescence, higher = more signal, called active from +8 up or from −8 down; further: test concentration not given here
# [18] = basal RPMI8226 mitochondrial membrane potential changes, profiling panel, cell-based, JC-1 fluorescence, 24 h, 100 nL compound (AID 1169); settings: RPMI8226 myeloma, JC-1 mitochondrial potential fluorescence, higher = more signal; further: test concentration not given here
# [19] = basal MM1S mitochondrial membrane potential changes, profiling panel, cell-based, JC-1 fluorescence, 24 h, 100 nL compound (AID 1170); settings: higher = more signal; further: test concentration not given here
# [20] = A549 lung cancer cell viability effects, profiling panel, resazurin fluorescence, 24 h, PK04 Diversity Set (AID 1171); settings: higher = more signal, called active from +8 up or from −8 down; further: test concentration not given here
SMILES,z-score [1],composite z-score [2],z-score [3],z-score [4],z-score [5],z-score [6],z-score [7],z-score [8],z-score [9],z-score [10],z-score [11],z-score [12],z-score [13],z-score [14],z-score [15],z-score [16],z-score [17],z-score [18],z-score [19],z-score [20]
COc1ccc([Si](C)(C)[C@@H]2[C@@H](CC(=O)N3CCC[C@H]3CO)O[C@]3(C(=O)N(c4ccccc4)c4ccccc43)[C@H]2C)cc1,2.66 (inactive),-0.0718,0.616 (inactive),-0.748 (inactive),1.1 (inactive),-1.44 (inactive),0.499,2.54 (inactive),1.74 (inactive),2.4,1.61,0.93,-0.259,-0.011,0.17,1.29,-0.181 (inactive),-0.277,-0.544,1.13 (inactive)
C=C(CCCC)/C(=C/C[C@@H](OC(=O)c1ccncc1)c1ccc(OCCO)cc1)c1cc(C(=O)OC)ccc1OC,0.4 (inactive),-0.0984,17.3 (active),3.18 (inactive),1.85 (inactive),0.969 (inactive),0.377,-1.61 (inactive),-0.665 (inactive),-1.9,0.941,-0.18,1.86,-0.61,-0.385,2.46,-0.451 (inactive),-0.728,-0.969,0.998 (inactive)
COc1ccc(C(=O)Nc2ccc(CN3C(=O)[C@]4(O[C@H](CCO)[C@@H]([Si](C)(C)c5ccc(OC)cc5)[C@@H]4C)c4ccccc43)cc2)cc1,-1.37 (inactive),0.199,5.29 (inactive),2.11 (inactive),-0.205 (inactive),2.12 (inactive),-1.38,-6.37 (inactive),-2.55 (inactive),-1.54,-3.8,-0.0656,-4.64,-2.62,-4.35,-2.72,1.36 (inactive),-1.06,-2.28,-3.79 (inactive)
COc1ccc([Si](C)(C)[C@@H]2[C@@H](CCO)O[C@]3(C(=O)N(Cc4ccc(N(C=O)c5ccccc5)cc4)c4ccccc43)[C@H]2C)cc1,-0.482 (inactive),-0.06,4.33 (inactive),2.33 (inactive),0.287 (inactive),1.7 (inactive),0.257,1.07 (inactive),1.52 (inactive),2.89,-0.844,-0.193,-3.46,-1.94,-3.9,-0.164,0.21 (inactive),-0.95,-1.26,-2.71 (inactive)
C=C[C@H](CO)NS(=O)(=O)c1ccc(Br)cc1,1.25 (inactive),-0.24,-0.261 (inactive),-0.102 (inactive),-0.154 (inactive),0.325 (inactive),0.0242,2.3 (inactive),0.447 (inactive),0.264,1.52,0.131,1.34,-0.328,-0.451,0.63,0.489 (inactive),0.3,0.525,0.204 (inactive)
CCCC[C@@H]1C[C@H]1[C@@H](NC(=O)c1ccco1)c1ccccc1C(F)(F)F,-1.91 (inactive),2.47,0.233 (inactive),0.105 (inactive),-0.104 (inactive),0.471 (inactive),-0.278,-0.295 (inactive),-1.28 (inactive),-1.26,-2.09,-1.51,-0.489,-1.1,-0.484,-1.7,-1.22 (inactive),-0.583,-0.481,-0.26 (inactive)
CC(C)C(=C=CC[C@H](O)c1ccc(OCCO)cc1)CCO,-0.595 (inactive),0.0945,9.47 (active),1.99 (inactive),1.11 (inactive),0.553 (inactive),-0.365,-1.06 (inactive),-0.581 (inactive),-1.96,0.421,0.799,0.101,-3.35,-2.14,-1.55,-0.722 (inactive),-0.881,-0.0147,1.05 (inactive)
C=C(COC)/C(=C/C[C@H](OC(C)=O)c1ccc(CO)o1)c1cc(C(=O)OC)ccc1OC,0.506 (inactive),-0.193,1.25 (inactive),-2.29 (inactive),0.672 (inactive),-2.07 (inactive),0.873,-1.85 (inactive),-1.92 (inactive),-1.14,-0.588,0.635,-0.603,-0.659,-0.0381,-0.527,-0.29 (inactive),-0.0437,0.000891,-0.369 (inactive)
CO[C@H]1O[C@H](CO)[C@@H](OC(=O)Nc2cccc(F)c2)[C@H](OC(=O)Nc2ccccc2)[C@@H]1OC(=O)Nc1ccccc1,-1.17 (inactive),0.22,8.61 (active),1.93 (inactive),-0.476 (inactive),1.4 (inactive),0.646,-1.12 (inactive),-0.322 (inactive),-1.08,-1.61,0.18,-2.08,-3.43,-4.24,-0.702,-1.66 (inactive),-1.22,-1.07,-3.16 (inactive)
CN1C=C(C(=O)OCCS(C)(=O)=O)C(C(=O)OCCS(C)(=O)=O)=CC(c2ccc(CO)cc2)=CC1C1CC1 (stereo not given),0.225 (inactive),-0.147,11.3 (active),1.46 (inactive),-0.107 (inactive),0.897 (inactive),0.116,-2.88 (inactive),-1.13 (inactive),-2.52,1.39,-0.0622,1.28,-0.807,-0.75,2.14,-0.9 (inactive),0.167,-0.919,-0.267 (inactive)
NC(=O)[C@@H]1[C@H]2C(=O)O[C@H](c3ccccc3)[C@H](c3ccccc3)N2[C@H](c2ccc(O)cc2)[C@@]12C(=O)Nc1ccccc12,0.428 (inactive),0.157,1.19 (inactive),-0.619 (inactive),-0.267 (inactive),-2.21 (inactive),1.57,-1.93 (inactive),-1.13 (inactive),-0.42,-0.343,0.956,-0.19,-0.647,-0.07,-0.376,-0.0789 (inactive),-0.902,-0.079,-0.0543 (inactive)
C=CCC(OC(C)=O)[C@@H]1[C@@H](N(Cc2ccc(-c3ccccc3)cc2)C(=O)c2ccc(-c3ccccc3)cc2)c2cc(OCCCO)ccc2N1C(=O)Cc1ccc2ccccc2c1 (stereo not given in full),-0.706 (inactive),0.155,0.05 (inactive),0.129 (inactive),-0.472 (inactive),0.408 (inactive),-0.309,0.795 (inactive),1 (inactive),0.532,-0.475,0.367,0.325,-2.3,-0.806,0.96,-1.07 (inactive),-0.793,0.292,1.2 (inactive)
CCOC(=O)C[C@H]1[C@H](OC(=O)c2ccc(C(=O)c3ccccc3)cc2)[C@@H](NC(=O)CC(C)C)c2cc(OCCCO)ccc2N1C(=O)c1ccc2ccccc2n1,1.66 (inactive),-0.0518,3.64 (inactive),0.582 (inactive),0.0206 (inactive),-0.135 (inactive),0.276,-1.46 (inactive),0.892 (inactive),0.97,0.713,-0.177,0.592,0.143,0.263,2.53,1.59 (inactive),0.944,-0.67,0.59 (inactive)
O=C(NC1CC1)[C@@H]1c2ccccc2C(=O)N(Cc2ccccc2Cl)[C@H]1c1ccc(CO)cc1,4.2 (inactive),0.208,3.45 (inactive),0.652 (inactive),-1.05 (inactive),0.204 (inactive),2.67,-1.1 (inactive),0.54 (inactive),0.33,3.23,1.4,2.25,-0.867,0.97,2.95,0.623 (inactive),-0.566,1.41,1.76 (inactive)
CN(C)CCCCCCNC(=O)[C@@H]1C[C@@H]2C(=O)N[C@@H](Cc3ccccc3)C(=O)N2[C@@H]1c1ccc(O)cc1,-0.0959 (inactive),0.378,1.85 (inactive),0.596 (inactive),2.42 (inactive),0.228 (inactive),0.594,-0.745 (inactive),0.262 (inactive),-0.632,-0.58,0.502,-0.948,-1.45,-0.571,-1.15,-1.42 (inactive),-0.00023,0.0429,-1.03 (inactive)
CC(C)C(O)C1C=CC2C(=O)NC(=O)C2N1Nc1ccc(Cl)cc1Cl (stereo not given),-1.3 (inactive),-0.114,1.41 (inactive),0.648 (inactive),-0.782 (inactive),0.997 (inactive),-1.23,-0.714 (inactive),-4.39 (inactive),-3.83,-1.06,-0.699,-0.401,-0.687,-0.644,-2.25,-1.12 (inactive),-0.161,-0.143,-0.883 (inactive)
O=C1C[C@]2(c3ccc([N+](=O)[O-])cc3)C(=O)N(CC(F)(F)F)c3cc(CO)ccc3[C@H]2N1C1CCCCC1,0.983 (inactive),-0.233,-0.524 (inactive),0.345 (inactive),0.503 (inactive),0.133 (inactive),-0.116,-0.502 (inactive),0.00678 (inactive),0.428,1.81,-0.677,0.203,0.0687,1,0.38,0.986 (inactive),0.247,1.9,-0.745 (inactive)
O=C1c2ccccc2[C@](Cc2ccccc2I)(C(=O)NCCN2CCOCC2)[C@H](c2ccc(CO)cc2)N1C1CCCCC1,0.0237 (inactive),0.373,3.66 (inactive),0.814 (inactive),0.664 (inactive),0.5 (inactive),-0.164,0.155 (inactive),0.784 (inactive),0.958,0.668,0.195,1.52,-0.196,-1.22,1.36,-1.01 (inactive),-0.385,-0.96,-0.112 (inactive)
